A selection: hits, their analogues and other compounds. The true share with any hit is near 5.2%.
Sfp inh – blocks B. subtilis Sfp PPTase activity | actives 3.5% (n = 310,000) | AID 1490 | Potency, µM, without a hit: largest response in the series, negative = inhibition, most hits filed as inhibitors | Biochemical Sfp PPTase activity, qHTS | Q9F4F7;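 also: the enzyme is Sfp with the accession as filed and its product quenches rhodamine fluorescence; 0% = enzyme reaction without inhibitor and -100% = no enzyme wells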
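Fluorescence-quenching assay with 15 nM Sfp, 5 uM rhodamine-CoA and 12.5 uM BHQ-2-labelled ybbR peptide in pH 7.6 Hepes/MgCl2 buffer. Enzyme was pre-incubated with compound for 15 min at room temperature. Rate was taken from the 30-min fluorescence change (525/598 nm).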
mIDH1 inhibitor – inhibitors of human mutant IDH1 R132H. O75874. IDH1-R132H enzyme, NADPH consumption, diaphorase/resazurin fluorescence. Potency, µM (doses to about 76.6 µM), without a hit: at the highest dose activity change, negative = inhibition, hits mostly inhibitors. actives 0.093% (n = 390,000); also: nearly all actives have a fitted effect of over 65% in size
Target sequence (O75874 whole entry R132H, stated change not applied): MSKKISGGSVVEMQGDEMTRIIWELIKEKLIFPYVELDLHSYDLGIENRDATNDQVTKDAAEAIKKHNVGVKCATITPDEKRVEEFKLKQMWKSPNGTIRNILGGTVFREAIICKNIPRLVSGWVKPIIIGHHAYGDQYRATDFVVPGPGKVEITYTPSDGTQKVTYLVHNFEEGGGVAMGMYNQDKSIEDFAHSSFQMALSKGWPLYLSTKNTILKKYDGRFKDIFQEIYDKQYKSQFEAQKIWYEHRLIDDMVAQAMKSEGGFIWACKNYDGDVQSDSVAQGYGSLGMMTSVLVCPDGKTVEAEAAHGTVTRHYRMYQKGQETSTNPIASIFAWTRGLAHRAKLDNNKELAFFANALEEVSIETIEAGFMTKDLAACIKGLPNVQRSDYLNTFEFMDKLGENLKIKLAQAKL
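IDH1-R132H (0.5 ug/mL) preincubated 30 min with compound, then NADPH (0.016 mM) and alpha-KG (2 mM) added; 80 min at RT, pH 7.5. Remaining NADPH coupled via diaphorase/resazurin to fluorescence (540/590 nm); concentration-response curves normalized to no-enzyme control.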
TrxR1 substrate – is turned over as a substrate by rat TrxR1. O89049. purified TrxR1 substrate turnover, NADPH consumption readout. Potency, µM (series often up to 114 µM), inactives show top-dose activity change, negative = substrate turnover. actives 0.01% (n = 390,000); also: nearly all actives have a fitted effect of over 50% in size
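Rat TrxR1, dispensed at 90 nM, was prereduced with 400 uM NADPH (final) for 5 min at ~22 deg C, then incubated with compound 15 min before 400 uM selenite. A first-read NADPH fluorescence drop versus no-compound background flagged substrates.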
TrxR1 inh – inhibitors of rat thioredoxin reductase 1; AID 588453; O89049; actives 1% (n = 390,000); recombinant rTrxR1, NADPH fluorescence consumption, selenite substrate; Potency, µM (series often up to 114 µM), for the others: top-dose activity change, negative = inhibition, actives largely listed as inhibitors; also: nearly all actives have a fitted effect of over 65% in size
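Rat TrxR1 (90 nM in the dispensed reagent) was pre-reduced with 400 uM NADPH for 5 min at room temperature, then incubated with compound for 15 min. After 400 uM selenite was added, NADPH fluorescence (Ex 340/Em 450 nm) was followed for 8 min.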
VDR inh – vitamin D3 receptor (human) inhibition | VDR-SRC2-3 peptide fluorescence polarization, 2 h | Potency, µM, without a hit: max response, negative = inhibition, usual class: inhibitors | actives 0.93% (n = 400,000)
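Fluorescence polarization assay measuring small-molecule disruption of VDR binding to the coregulator peptide SRC2-3. Compounds were pin-transferred (23 nl) into the reagent mix and incubated 2 h at room temperature before reading.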
PLK1 PBD inh – blocks phosphopeptide binding to human PLK1 polo-box domain. Plk1 PBD binding of FITC phosphopeptide, fluorescence polarization. AID 720504. Potency, µM, for the others: max response, negative = inhibition, usual class: inhibitors. actives 2.8% (n = 360,000). P53350; also: series mostly up to about 57 µM; nearly all actives have a fitted effect of over 65% in size
The depositor's hits bear a star; ? = inconclusive; . = no result given; [ ] = dose if it differs, or a comment. Calls follow the shape of the dose curve; as a rule, active = well fitted curve in the direction sought with a large enough effect; inconclusive = small, poorly fitted or top-dose-only effect, or another doubt; inactive = no such curve, though single readings can be large; an effect the other way counts as inactive or inconclusive. Unless noted, % is scaled to controls: 0 for no effect and ±100 for the full control effect; potency is read from the fitted curve at half-maximal effect.

SMILES	Sfp inh	mIDH1 inhibitor	TrxR1 substrate	TrxR1 inh	VDR inh	PLK1 PBD inh
O=C(Nc1nc(-c2ccco2)c(-c2ccco2)s1)C1CCC1	28.2µM*	4.1%	4.5%	?	?	-23.5%
Cc1c(C(=O)Nc2ccc3c4c(cccc24)CC3)cccc1[N+](=O)[O-]	-2.9%	1.4%	-1.9%	-2.9%	2.7%	26.7µM*
Cc1nn(C(C)C(=O)NCc2ccco2)c(=O)c2nn(-c3ccccc3)c(C)c12 (stereo not drawn)	3.5%	1.2%	4.0%	37.0%	5.1%	-3.5%
Nc1nonc1-n1nnc(C(=O)N/N=C/c2cccc(Cl)c2)c1CN1CCCC1	.	15.6%	1.4%	19.9%	-19.9%	29.9µM*
CC(=O)c1cccc(NC(=O)COc2ccccc2C(=O)Nc2ccccc2)c1	.	.	0.9%	?	.	.
CCCCC1(C)OC(=O)C(=Cc2ccc(SC)cc2)C(=O)O1 (stereo not drawn)	19.9%	-6.5%	1.6%[57.1 µM]	-23.5%[57.1 µM]	10.0%	2.38µM*
CC(=O)c1ccc(NS(=O)(=O)c2cc3c(cc2C)N(C)CCO3)cc1	7.0%	3.9%	-1.4%[57.1 µM]	8.8%[57.1 µM]	-16.6%	23.8µM*
O=C(CSc1nnc(-c2ccccc2)c(-c2ccccc2)n1)NCc1ccco1	?	0.1%	0.9%	?	-3.4%	21.2µM*
COc1ccc(CN2CCCC(CO)(Cc3cccc(Cl)c3)C2)cc1OC (stereo not drawn)	2.4%	-5.7%	4.6%	26.8%	-8.7%	-3.2%
S=C(NCCCN1CCOCC1)N1CCN(c2nc(-c3ccccc3)cs2)CC1	44.7µM*	-6.5%	-1.6%	-3.9%	-12.4%	-20.7%
Cc1cccc(C)c1NC(=O)CSc1nnc(C)n1CC1CCCO1 (stereo not drawn)	17.1%	10.2%	6.5%[57.1 µM]	15.3%[57.1 µM]	-5.8%	23.8µM*
Cc1cc(F)ccc1S(=O)(=O)NCC(c1ccco1)S(=O)(=O)c1cccs1 (stereo not drawn)	.	18.6%	6.4%[57.1 µM]	1.12µM*	-0.3%	.
COc1cccc(CNc2nc3ccccc3c3nc(-c4cccc(C)c4)nn23)c1	.	-20.3%	-1.4%	5.2%	-7.6%	.
Oc1c(Br)cc(Br)c(/C=N/n2c(-c3ccccc3)n[nH]c2=S)c1Br	?	-20.0%	-1.5%	-35.8%	?	11.9µM*
Cc1cc(Cl)ccc1OCCCC(=O)N1CCN(C(=O)c2ccco2)CC1	9.0%	-3.1%	-1.4%[57.1 µM]	28.2µM*	-9.6%	-8.6%
CN(C)CCOc1ccc(C(C)(C)c2ccccc2)cc1	44.7µM*	5.5%	8.4%[57.1 µM]	12.3%[57.1 µM]	-9.1%	4.8%
COc1cccc(C2=Nn3c(nnc3-c3cc(OC)ccc3OC)SC2)c1	-15.9%	.	.	.	.	.
Cc1ccc(-c2ccccc2NC(=O)CS(=O)CC(=O)Nc2ccc(C)c(Cl)c2)o1 (stereo not drawn)	6.0%	-6.5%	0.7%	3.55µM*	44.7µM*	18.9µM*
CCOc1ccc(NS(=O)(=O)c2ccc3c(c2)N(C(C)=O)CC3)cc1	-5.5%	15.3%	-2.5%	6.1%[57.1 µM]	3.3%	-6.3%
CC(C)NC(=O)CN1C(=O)CSc2ccc(S(=O)(=O)N3CCCC3)cc21	19.1%	-3.5%	?	-11.7%	-14.6%	23.8µM*
Cn1c(SCC(=O)c2ccccc2)nnc1-c1ccc(O)cc1	79.4µM*	9.6%	4.8%	-8.8%	-21.4%	-7.6%
Cc1oc(-c2ccc(F)cc2)nc1CN(Cc1ccccn1)CC1CCCO1 (stereo not drawn)	-0.3%	3.5%	5.1%[57.1 µM]	-11.2%[57.1 µM]	?	29.9µM*
Cc1ccnc2c(N)cccc12	.	.	3.0%	7.2%	.	.
O=C1CCCC(C(C(=O)OCc2ccccc2)C(=O)OCc2ccccc2)C1 (stereo not drawn)	-5.1%	.	.	.	.	.
COc1ccc(NC(=O)O/N=C2/CCCc3ccc(OC)cc32)cc1	7.4%	12.5%	-6.5%	3.4%	44.7µM*	15µM*
SMILES	Sfp inh	mIDH1 inhibitor	TrxR1 substrate	TrxR1 inh	VDR inh	PLK1 PBD inh
CCCc1cc2c(c(=O)o1)C(O)C1OC1C2=O (stereo not drawn)	-23.6%	.	.	.	.	.
CCOC(=O)CC(=O)CSc1nc2nc(C)cc(C)n2n1	56.2µM*	-2.3%	10.4%	?	-0.7%	-0.2%
COc1cc(C(=O)O/N=C2\C=CC(=O)C(C)=C2)cc(OC)c1OC	-3.9%	10.9%	-3.2%	2.82µM*	?	21.2µM*
CC1(C)CC(=O)C=C(Nc2cccc(F)c2)C1	3.1%	8.3%	-0.6%	20.4%	0.9%	29.9µM*
COc1cc(NC(=S)NCc2ccco2)cc(OC)c1OC	-6.2%	-2.0%	-4.2%	-25.0%	4.7%	-3.8%
CCN1C(=O)[C@H]2[C@@H](c3ccc(OC)cc3)N[C@]3(CCCN(Cc4ccc(Br)cc4)C3=O)[C@H]2C1=O	.	10.1%	.	.	.	-3.6%
NCCc1nc2cccnc2n1-c1ccccc1	.	0.0%	-3.3%[57.1 µM]	3.2%[57.1 µM]	1.3%	.
O=[N+]([O-])c1ccc(-c2ccc(/C=N/O)o2)cc1	-0.3%	2.9%	5.8%[57.1 µM]	10.3%[57.1 µM]	-16.0%	0.1%
Cc1cc(OC(C)C(=O)NCc2ccncc2)c2c(C)c(C)c(=O)oc2c1 (stereo not drawn)	-0.7%	-4.7%	38.0%[57.1 µM]	3.5%[57.1 µM]	?	11.9µM*
CC(=O)C1=C(C)NC(SCC(=O)c2cc(Cl)ccc2Cl)=C(C#N)C1c1ccco1 (stereo not drawn)	35.5µM*	1.5%	0.9%[57.1 µM]	?	36.5%	-18.4%
Cc1[nH]c(=S)c(C#N)c(-c2ccccc2)c1C(=O)Nc1ccccc1	28.2µM*	18.6%	-1.3%[57.1 µM]	?	-27.4%	?
O=C(O)c1cccc(-c2nnn(Cc3ccccc3)n2)c1	17.9%	-2.5%	2.5%	5.5%	-8.8%	1.3%
COc1ccc(N2C(=O)C3C4C=CC(CC4)C3C2=O)c([N+](=O)[O-])c1 (stereo not drawn)	12.6%	12.4%	1.7%	3.9%	-2.4%	-8.7%
NC(N)=Nc1nc(-c2ccccc2)c2ccccc2n1	50.1µM*	-6.6%	6.1%[57.1 µM]	7.3%[57.1 µM]	7.0%	-19.7%
Cc1nc2sc(C#N)c(N)c2c2c1CCCC2	15.0%	0.2%	39.6%	8.2%	8.4%	-3.0%
CCOc1ccc(OCCC(=O)Nc2cccc(S(=O)(=O)N3CCCC3)c2)cc1	.	4.5%	-17.7%	-10.3%	4.9%	-3.3%
NC(=O)c1ccc(SCC(=O)OCC(=O)NC2CCCCCCC2)c([N+](=O)[O-])c1	.	-3.8%	-3.5%	2.1%	-17.9%	23.8µM*
CC(=O)OC[C@@H]1O[C@H](C/C=N\OC[C@@H](O)[C@H]2O[C@H]3OC(C)(C)O[C@H]3[C@@H]2O)C=C[C@@H]1OC(C)=O	3.1%	.	.	.	.	.
CC(C)(C)c1ccc(C(=O)NC(=S)Nc2sc3c(c2C#N)CCC3)cc1	?	-2.9%	7.8%[57.1 µM]	-0.8%[57.1 µM]	-22.4%	?
O=C1c2ccccc2C(=O)C1c1cc2ccccc2cn1	.	.	6.1%	12.9%	-12.1%	.
CCSC1=N/C(=C\c2ccc(-c3ccccc3[N+](=O)[O-])o2)C(=O)S1	?	0.3%	1.6%[57.1 µM]	3.0%[57.1 µM]	-12.4%	-18.2%
